Screening data deposited in PubChem by National Center for Advancing Translational Sciences (NCATS).
Hits are enriched below; roughly 5.3% of the tested compounds scored in any of these assays.
HCV inh: blocks hepatitis C virus. Huh7.5.1 HCVcc-Cre infection, luciferase reporter, 44 h. hit rate 3.4% among 340,000. Potency, µM (top dose mostly 41.8 µM), inactives show at the highest dose activity change, negative = inhibition, hits mostly inhibitors; active = well fitted inhibition curve with a large enough effect; inconclusive = small, poorly fitted or top-dose-only effect, or another doubt; inactive = no such curve, though single readings can be large or run the other way
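Reporter virus HCVcc-Cre (~0.5 moi) infects cells exposed to compound; seeding density 1,000 cells/well with 4 h settling beforehand. Luminescence, 15 sec read, taken 44 h post-infection following a 15 min RT substrate incubation.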
FMDV inh: antivirals against foot and mouth disease virus. FMDV antiviral cell-based qHTS. Potency, µM (doses to about 57.9 µM), inactives show top-dose activity change, negative = inhibition, usual class: inhibitors. hit rate 1.2% among 410,000; calls by dose curve; tested in HEK293T cells; note: read-out not given here; nearly all actives have a fitted effect of over 45% in size
MARV entry inh: inhibitors of Marburg virus binding or cell entry; hit rate 1.8% among 300,000; Marburg virus pseudotyped entry inhibition, cell reporter; Potency, µM (top dose mostly 37.8 µM), inactives show at the top dose activity change, negative = inhibition, most hits filed as inhibitors; calls by dose curve; tested in HEK293 cells
VACV mCherry inh: inhibitors of vaccinia virus infection (mCherry reporter signal); Vaccinia virus mCherry reporter infection, fluorescence; Potency, µM (highest dose often 36.5 µM), without a hit: at the highest dose activity change, negative = inhibition, usual class: inhibitors; hit rate 0.63% among 310,000; AID 720579; calls by dose curve; tested in A549 cells; note: nearly all actives have a fitted effect of over 35% in size
Vaccinia Venus: vaccinia inhibition (Venus reporter); Potency, µM (series often up to 36.5 µM), for inactives: top-dose activity change, negative = inhibition, most hits filed as inhibitors; Vaccinia virus Venus reporter expression, fluorescence; hit rate 0.46% among 330,000; calls by dose curve; tested in A549 cells; note: nearly all actives have a fitted effect of over 30% in size
LASV entry inh: blocks Lassa virus binding to or entry into cells. Lassa virus pseudotype entry inhibition, cell reporter. Potency, µM (doses to about 37.9 µM), for the others: top-dose activity change, negative = inhibition, actives largely listed as inhibitors. hit rate 1.2% among 300,000; calls by dose curve; tested in HEK293 cells; note: nearly all actives have a fitted effect of over 50% in size
Numbers without * were called inactive; i = inactive; ? = inconclusive; / = no result shown; ! = repeats disagree; [ ] = dose if it differs, or a comment. % is set by controls: 0 for no effect and ±100 for the full control effect; potency is the fitted concentration of half-maximal effect.

SMILES | HCV inh | FMDV inh | MARV entry inh | VACV mCherry inh | Vaccinia Venus | LASV entry inh
CCc1ccc(-c2cc(C)no2)cc1S(=O)(=O)N1CCC(C)CC1 | -5% | 16% | / | / | / | /
COc1ccc(-n2nnnc2S(=O)(=O)CC(=O)N2CCCCC2)cc1 | ? | 20µM* | / | 13µM* | ? | /
CC(C)CNC(=O)COC(=O)c1c2c(nc3ccccc13)/C(=C/c1cccs1)CC2 | ? | 56% | ? | ? | ? | ?
O=C(C1CCN(S(=O)(=O)c2ccccc2)CC1)N1CCN(Cc2ccc3c(c2)OCO3)CC1 | / | -14% | -30% | -3% | -13% | -10%
O=S1(=O)C=C(SCCN2CCCCC2)c2ccccc21 | -21% | 1% | -3% | -29% | -11% | 1%
N#CCc1ccc(NC(=O)c2ccc(S(=O)(=O)N3CCCC3)cc2)cc1 | 14µM* | -5% | -7%[46.1 µM] | -28% | -7% | -15%[46.1 µM]
CCc1ccc(-n2c(SCC(=O)NC3CCS(=O)(=O)C3)nc3ccccc3c2=O)cc1 (stereo not given) | -6% | -16% | / | / | / | /
O=c1[nH]cnc2c1c(-c1ccccc1)cn2-c1cccc(Cl)c1 | 9% | -10% | / | / | / | /
CC(C)CCn1cnc2c(cnn2-c2ccc(F)cc2)c1=O | 10µM* | 11% | ? | / | -9% | 3%
O=C(NCCc1ccccc1)C(=O)NCCC1CCCCN1S(=O)(=O)c1ccccc1 (stereo not given) | ? | 0% | -27% | -3% | -14% | ?
CC(=O)c1cccc(NC(=O)Cn2c(=O)c(CNc3ccc(C)cc3)cc3cc4c(cc32)OCCO4)c1 | / | 36% | / | -3% | 7% | -20%[46.1 µM]
O=C(CSc1ncnc2c1cnn2-c1ccc(F)cc1)NC1CCCC1 | 6.3µM* | ? | ? | -11% | -9% | ?
COc1ccccc1CNC(=O)c1ccc2nc(-c3ccccc3)c(-c3ccccc3)nc2c1 | / | ? | / | -12% | -13% | 27%[46.1 µM]
Cc1ccc(-c2csc3ncnc(N4CCN(C(=O)c5ccccc5)CC4)c23)cc1 | ? | 25µM* | ? | -5%[1.46 µM] | ? | ?
COc1ccc(-c2csc(N3CCN(c4cc(C)nc5ccccc45)CC3)n2)cc1OC | 2.8µM* | 0% | ? | ? | -6% | ?
CCCC(=O)c1cc(-c2nc3ccccc3n2C)n(C)c1 | 22µM* | 8% | 10%[46.1 µM] | i | -21% | 2%
C=CCN1C(=O)CSc2ccc(C(=O)NCCC3=CCCCC3)cc21 | ? | ? | ? | / | / | 7.3µM*
COc1cccc(NC(=O)CSc2nc3c(oc4ccccc43)c(=O)n2Cc2ccco2)c1 | / | -4% | -19%[46.1 µM] | -15% | -7% | /
CCOC(=O)N/N=C/c1c(C)nn(-c2cccc(C(F)(F)F)c2)c1Cl | 2.2µM* | ? | ? | ? | ? | 7.1µM*
CCC(=O)N[C@@H]1c2ccccc2C2(CCN(Cc3ccccn3)CC2)[C@H]1OC | / | -15% | / | i | -9% | /
COc1ccc(/C=C/C(=O)c2ccc3c4c(cccc24)CC3)cc1 | ? | 7% | -29% | ? | ? | ?
COc1ccccc1N1CCN(C(=O)C2CCCN(S(=O)(=O)c3ccc4c(c3)oc(=O)n4C)C2)CC1 (stereo not given) | ? | 25µM* | ? | -10% | -14% | ?
CCOCc1cc(CN2CCN(c3ccccc3OC)CC2)c(O)c2ncccc12 | / | 0% | ? | 13µM* | -28% | ?
CCc1nc(Nc2ccc(F)cc2)c2oc3ccccc3c2n1 | 10µM* | ? | / | / | / | /
CC(C)(C)NC(=O)NC(=O)COC(=O)c1cccc(S(=O)(=O)N2CCCCC2)c1 | 30% | -21% | -2% | -7% | -7% | 8%
SMILES | HCV inh | FMDV inh | MARV entry inh | VACV mCherry inh | Vaccinia Venus | LASV entry inh
CCc1ccccc1N(C)C(=O)Nc1cn(CC(C)C)c(=O)c2ccccc12 | / | -17% | / | -13% | -6% | -14%[46.1 µM]
CCOC(=O)c1cccc(NS(=O)(=O)c2ccc3[nH]c4c(c3c2)CCCC4)c1 | / | 29% | / | -20% | -14% | -29%[46.1 µM]
Cc1oc2c(c1C(=O)c1ccc(Cl)cc1)C(=O)C(=O)c1ccccc1-2 | 10µM* | ? | -22% | -5% | 0% | -27%
O=c1[nH]c(C2CCN(S(=O)(=O)/C=C/c3ccccc3)CC2)nc2c1nnn2Cc1ccc(F)cc1 | -17% | 1% | 7.9µM* | ? | -23% | ?
O=C(NC1CCCCCCC1)c1ccc(S(=O)(=O)N2CCCC2)cc1 | -24% | 1% | 1% | -13% | -16% | -22%
Cc1ccc(-c2c(C)n3c4c(=O)n(C)c(=O)n(C)c4nc3n2CCCO)cc1 | / | 11µM* | ? | -25% | -26% | 8.9µM*
FC(F)(F)c1cc(CCN2CCNC[C@@H]2Cc2ccccc2)cc(C(F)(F)F)c1 | 33% | -21% | / | 13µM* | 11µM* | /
O=C1CC(c2ccccc2)Cc2[nH]c(=O)c(-c3nc(-c4ccc(Cl)c(Cl)c4)cs3)cc21 (stereo not given) | / | 1% | ? | -19% | -9% | 1%[46.1 µM]
CC(C)Oc1ccc(/C=N/NC(N)=S)cc1 | -3% | 22% | ? | 1.1µM* | 1.6µM* | ?
Cc1ccc(-n2nc3c([n+]2[O-])CCc2c-3no[n+]2[O-])cc1 | -15% | 5% | ? | / | / | ?
Cc1ccc2nc(C)cc(N3CCOCC3)c2c1 | 10µM* | -25% | 3% | / | -14% | -4%
Cc1ccc(CC(=O)Nc2nc3c(s2)CCCC3)cc1 | -25% | 25% | ? | 8.9µM* | -6% | ?
Cc1cc(Cl)c(OCCOCCN2CCCC(C)C2)c(Br)c1 (stereo not given) | ? | -16% | ? | -16% | -18% | 13µM*
CS(=O)(=O)N1CCc2cc(C(=O)Nc3ccc(COCC(F)(F)F)cc3)ccc21 | 11µM* | ? | / | / | / | /
Cn1cc(/C=C/c2cc[n+](C)cc2)c2cc(F)ccc21 | 0.56µM* | ? | ? | -17% | -16% | ?
CCOc1ccc(NC(=S)N(CCCN2CCOCC2)Cc2cn(C)c3ccccc23)cc1 | 10µM* | 4% | ? | -36% | -24% | -13%
COc1cc(=O)n2c(c1C(=O)NCc1ccco1)CCN(Cc1cccc(C(F)(F)F)c1)CC2 | / | -8% | / | -8% | -3% | /
COc1ccc(C(=O)/C=C/c2ccccc2)cc1 | / | 12% | / | -18% | -8% | /
CC1(C(=O)NS(=O)(=O)c2ccc(C#N)cc2)CCN1C(=O)CC1CCCCC1 (stereo not given) | / | -2% | / | 14% | 7% | /
Cc1ccc(C[n+]2ccccc2)cc1 | 4.5µM* | -21% | / | i | -26% | /
Cc1nn(-c2ccccc2)c(N2CCCC2)c1/C=N/NC(=O)c1cc(-c2cccs2)nc2ccccc12 | ? | -10% | ? | -1% | -11% | ?
